Viability index data for 43 molecules are collected here from the supplement of paper PMC4723716.

This assay concerns Plasmodium falciparum NF54 stage V gametocytes. The assay is described as follows: viability index relative to DMSO control (fraction); higher = less gametocyte killing. As to conditions: 2.5 µM, incubation time: 72 h. The method in brief: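 Viability index is the count of red-stained particles in a well divided by the plate mean of solvent-only wells. Particles of 20–70 µm2 were counted in one imaged field per well after one to two hours with 3 µl of 2.5 µM MitoTracker Red CMXRos and 0.13% saponin. Before staining, P. falciparum NF54 stage V gametocytes in serum-free medium (0.75% gametocytemia, 1.25% hematocrit, 10 µl, 1,536-well plates) were kept with compound at 2.5 µM for 72 hr at 37°C under low oxygen.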

Setting [1] is: library set: Broad Institute DOS.
Setting [2] is: library set: Broad Institute Blood Stage.

Structures are written as SMILES. ± gives the uncertainty stated by the source. Whole data set: some 9,900 compounds, median “viability index relative to DMSO control” near 1, cut for the lowest 2% near 0.85. Only a selection was taken, and the lowest values are over-represented in it overall.

Regarding `COc1ccc2c3c([nH]c2c1)[C@H](CO)N(C[C@]31CN(C1)C(=O)Cc1cccnc1)S(C)(=O)=O`, under setting [1], the viability index worked out at 1.08 ± 0.04.
With `CC(C)NC(=O)Nc1cccc2c1O[C@@H](CN(C)C(=O)Nc1ccccc1)[C@@H](C)CN([C@@H](C)CO)C2=O`, the viability index under setting [1] turned out to be 1.04 ± 0.011.
`CNC[C@H]1Oc2ccc(NS(=O)(=O)c3ccc(OC)cc3)cc2C(=O)N([C@H](C)CO)C[C@H]1C` showed a viability index under setting [1] of 1.01 ± 0.079.
The molecule `COc1ccc2c3c([C@@H](CO)N(CC4CCOCC4)C[C@]33CN(Cc4nccs4)C3)n(C)c2c1` registered a viability index under setting [1] of 1.1 ± 0.08.
Under setting [1], `O=C(CC1CC1)N1CC[C@@H]2[C@H]1c1cc(-c3ccc(F)cc3)ccc1N[C@@H]2CO` registered a viability index of 1.046 ± 0.009.
Under setting [1], `O=C(C1CCC1)N1C[C@@H]2N[C@H](C1)[C@@H]2c1ccc(/C=C/c2ccccc2)cc1` had a viability index of 0.799 ± 0.019.
Still for that read-out and setting: then `CN1C(=O)c2cc(NC(=O)Nc3ccc(Cl)cc3)ccc2OC[C@H]2O[C@@H](CC(=O)NCCN3CCCCC3)CC[C@H]21`, with 1.01 ± 0.025; and `CC(C)C#Cc1ccc([C@@H]2[C@@H](CO)N3C(=O)CN(C(=O)Cc4ccccc4)C[C@@H]23)cc1`, with 1.07 ± 0.047; and `Cc1ccc(S(=O)(=O)N(C)C[C@@H]2Oc3cc(C#CC4CCCC4)ccc3S(=O)(=O)N([C@@H](C)CO)C[C@@H]2C)cc1`, with 0.837 ± 0.055.
Turning to `C[C@H](CO)N1C[C@H](C)[C@@H](CN(C)S(=O)(=O)c2ccccc2F)Oc2ncc(/C=C/c3ccccc3)cc2C1=O`, under setting [1], the viability index was determined as 1.05 ± 0.049.
The same measure, in the same setting: then `COc1ccc2c3c([C@@H](CO)N(C)C[C@]33CCN(CC3)C(=O)c3ccc4OCOc4c3)n(C)c2c1`, with 0.9516 ± 0.0011.
In turn, `CC(C)C#Cc1ccc([C@H]2[C@H](CO)N3C(=O)CN(C(=O)Cc4ccccc4)C[C@@H]23)cc1` came in with a viability index under setting [1] of 1.08 ± 0.08.
The same measure, in the same setting: as for `C[C@H]1CN([C@@H](C)CO)S(=O)(=O)c2ccc(C#Cc3cccc(F)c3)cc2O[C@@H]1CN(C)S(=O)(=O)c1cn(C)cn1`, the figure is 0.985 ± 0.049.
With `COc1ccccc1C#Cc1ccc([C@@H]2[C@@H](CO)N(C(=O)C3CCC3)[C@H]2C#N)cc1`, the viability index under setting [1] came out at 1.06 ± 0.047.
Regarding `CCCNC(=O)N1[C@H](C#N)[C@H](c2ccc(C#Cc3ccc(F)cc3)cc2)[C@@H]1CO`, the viability index under setting [2] was 0.844 ± 0.021.
In turn, `C[C@@H]1CC(=O)NCC/C=C\C[C@H](c2ccc3c(c2)OCO3)NC1=O` came in with a viability index under setting [1] of 1.059 ± 0.0056.
The same measure, in the same setting: then `CN(C)C(=O)c1cccc(-c2ccc3c(c2)[C@@H]2[C@@H](CCN2Cc2nccs2)[C@@H](CO)N3)c1`, with 0.785 ± 0.07; and `C/C=C/c1ccc([C@H]2[C@@H](CO)N3C(=O)CN(S(=O)(=O)c4ccccc4)C[C@H]23)cc1`, with 0.975 ± 0.12.
Still for that read-out and setting: then `O=C(C[C@H]1CC[C@@H]2[C@H](COC[C@@H](O)CN2CCc2ccccc2)O1)NCCCN1CCOCC1`, with 1.07 ± 0.054; and `Fc1cccc(-c2ccc([C@H]3[C@H]4CNC[C@@H]3N4CC3CCOCC3)cc2)c1`, with 1.02 ± 0.0019; and `O=C(C[C@@H]1C=C[C@@H](NC(=O)Nc2ccc3c(c2)OCO3)[C@@H](CO)O1)NCCCN1CCOCC1`, with 1.02 ± 0.075.
Same read-out and setting: as for `CCCNC(=O)N(C)C[C@H]1Oc2ncc(C#CC3CCCCC3)cc2C(=O)N([C@@H](C)CO)C[C@@H]1C`, the figure is 0.929 ± 0.067.
`CCc1csc(N2[C@H](CO)[C@H](c3ccccc3)[C@@H]2CNC)n1` displayed a viability index under setting [1] of 0.372 ± 0.18.
For the molecule `COc1ccc2c3c([C@H](CO)NC[C@]33CCN(Cc4ccc(cc4)-c4ccccn4)CC3)n(C)c2c1`, the viability index under setting [2] came out at 0.835 ± 0.04.
For the molecule `Cc1cccc(S(=O)(=O)N2CC[C@@H]3[C@@H](CO)Nc4ccc(-c5ccccc5F)cc4[C@@H]32)c1`, under setting [1], the viability index is 1.18 ± 0.029.
`O=C(C1CCC1)N1C[C@@H]2N[C@H](C1)[C@H]2c1ccc(/C=C/c2ccccc2)cc1` displayed a viability index under setting [1] of 1.02 ± 0.042.
Still for that read-out and setting: as for `COc1ccc(S(=O)(=O)Nc2ccc3c(c2)C(=O)N([C@H](C)CO)C[C@H](C)[C@@H](CN(C)Cc2ccc(C(F)(F)F)cc2)OCCCC[C@H](C)O3)cc1`, the figure is 1.07 ± 0.051.
With `C[C@H]1CN([C@@H](C)CO)C(=O)c2cc(C#Cc3cccc(F)c3)cnc2O[C@@H]1CN(C)C(=O)C1CCCCC1`, under setting [2], the viability index amounted to 0.769 ± 0.073.
The molecule `O=C(N[C@H]1C=C[C@@H](CC(=O)N2CCN(c3ccccc3)CC2)O[C@H]1CO)c1ccccc1` showed a viability index under setting [1] of 1.04 ± 0.087.
Same read-out and setting: then `Cc1noc(C)c1S(=O)(=O)N(C)C[C@H]1OCCCC[C@@H](C)Oc2ccc(N(C)C)cc2C(=O)N([C@H](C)CO)C[C@@H]1C`, with 1.02 ± 0.029.
The same measure, in the same setting: as for `O=C(C1CCOCC1)N1CC(=O)N2[C@H](C1)[C@@H](c1ccc(C#CCc3ccccc3)cc1)[C@@H]2CO`, the figure is 1.06 ± 0.041; as for `COc1ccc2c3c([nH]c2c1)[C@@H](CO)N(C[C@]31CCN(CC1)C(C)=O)C(C)=O`, 0.9689 ± 0.0023; as for `CC(=O)NC[C@H]1[C@@H](c2ccc(C#Cc3ccccc3F)cc2)[C@@H](CO)N1C(C)=O`, 1.05 ± 0.002.
In the case of `COc1ccc2c3c([C@@H](CO)NC[C@]33CCN(Cc4ccc(cc4)-c4ccccn4)CC3)n(C)c2c1`, the viability index under setting [2] came out at 0.946 ± 0.052.
The same measure, in the same setting: as for `COc1ccc2c3c([C@@H](CO)N(C[C@]33CCN(CC3)C(=O)Nc3cccc(F)c3)C(=O)C3CC3)n(C)c2c1`, the figure is 0.807 ± 0.036.
As to `Cc1ccc(S(=O)(=O)N2CC[C@@H]3[C@H]2c2cc(-c4cccc(C(=O)N(C)C)c4)ccc2N[C@@H]3CO)cc1`, the viability index under setting [1] stood at 0.885 ± 0.055.
On the same count and under the same terms, as for `CCS(=O)(=O)Nc1ccc2c(c1)C(=O)N(C)[C@H]1CC[C@H](CC(=O)NCCCN3CCOCC3)O[C@@H]1CO2`, the figure is 1.03 ± 0.07; as for `C[C@@H]1CCCCO[C@@H](CN(C)S(=O)(=O)c2ccc(F)cc2)[C@H](C)CN([C@@H](C)CO)C(=O)c2cc(N(C)C)ccc2O1`, 1.05 ± 0.092.
The molecule `COc1ccc2c3c([C@H](CO)N(Cc4ccncc4)C[C@]33CN(C3)C(=O)C3CCCCC3)n(C)c2c1` came in with a viability index under setting [1] of 1.03 ± 0.079.
Same read-out and setting: then `CC(C)CC#Cc1ccc([C@@H]2[C@H](CO)N3CCCCN(C(=O)Nc4ccccc4)C[C@@H]23)cc1`, with 0.877 ± 0.053.
The same measure, in the same setting: then `Cc1noc(C)c1NC(=O)Nc1ccc2c(c1)C(=O)N(C)[C@H]1CC[C@H](CC(=O)Nc3ccc4c(c3)CCCC4)O[C@@H]1CO2`, with 1.086 ± 0.0014; and `O=C(C[C@@H]1CC[C@@H]2[C@H](COC[C@@H](O)CN2C(=O)Nc2cccc(F)c2)O1)NCCCN1CCOCC1`, with 1.12 ± 0.081; and `Cc1noc(C)c1S(=O)(=O)N(C)C[C@H]1OCCCC[C@H](C)Oc2ccc(NS(=O)(=O)c3cn(C)cn3)cc2C(=O)N([C@H](C)CO)C[C@@H]1C`, with 1.08 ± 0.019.
